{"source": "paper PMC5540273", "about": "(PLoS ONE, 2017);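 also: kd values determined as follow-up on hits from a single-replicate KINOMEscan panel screen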", "key": {"VPS34": {"test_system": "T1, VPS34", "T1 construct": "gene PIK3C3"}, "VEGFR2": {"test_system": "T2, VEGFR2", "T2 construct": "gene KDR"}, "TAK1": {"test_system": "T3, TAK1", "T3 construct": "gene MAP3K7"}, "[1]": {"test_system": "TYK2(JH1domain-catalytic)"}}}
{"smiles": "Cc1nn2c(=O)cc(N3CCOCC3)nc2n1Cc1cccc(Cl)c1Cl", "note": "[GSK2342769]", "values": [{"measurement": "Kd", "setting": "VPS34", "result": 0.00043, "unit": "µM"}]}
{"smiles": "COc1ccc(-c2coc3ccc(-c4nnc(SCc5cccc(C#N)c5)o4)cc23)cc1", "values": [{"measurement": "Kd", "setting": "ULK3", "result": "> 10", "unit": "µM"}]}
{"smiles": "CN(C)c1cc(-c2ccc3c(N)n[nH]c3c2)nc(N)n1", "note": "[GSK2219329]", "values": [{"measurement": "Kd", "setting": "TXK", "result": "> 10", "unit": "µM"}]}
{"smiles": "CN1C(=O)C(Nc2cc(Cl)c(O)c(Cl)c2)=C(c2ccc(Cl)cc2)C1=O", "note": "[SB-404321]", "values": [{"measurement": "Kd", "setting": "SRPK3", "result": "> 10", "unit": "µM"}, {"measurement": "Kd", "setting": "VRK2", "result": "> 10", "unit": "µM"}]}
{"smiles": "COc1cc2ncn(-c3cc(OCc4ccncc4)c(C(N)=O)s3)c2cc1OC", "note": "[GSK336313]", "values": [{"measurement": "Kd", "setting": "TIE1", "result": "> 10", "unit": "µM"}]}
{"smiles": "COc1cc(OC)cc(-c2cc3cnc(N)nc3nc2NC(=O)NC(C)(C)C)c1", "values": [{"measurement": "Kd", "setting": "TNK2", "result": "> 10", "unit": "µM"}, {"measurement": "Kd", "setting": "TYRO3", "result": "> 10", "unit": "µM"}]}
{"smiles": "COc1cc2nccc(Nc3ccc(OCc4ccc(NC(C)=O)cc4)cc3)c2cc1OC.Cl", "note": "[GW440135]", "values": [{"measurement": "Kd", "setting": "VEGFR2", "result": 0.053, "unit": "µM"}]}
{"smiles": "COc1ccc(-c2cc3c(C)nc(N)nc3n([C@H]3CC[C@H](O)CC3)c2=O)cn1", "values": [{"measurement": "Kd", "setting": "TBK1", "result": "> 10", "unit": "µM"}]}
{"smiles": "CCn1c(-c2ccoc2)nc2cnccc21", "note": "[SB-733887]", "values": [{"measurement": "Kd", "setting": "TAK1", "result": "> 10", "unit": "µM"}]}
{"smiles": "Cc1cc(Nc2nc(-c3cccc(C)n3)nc3ccccc23)ccn1", "note": "[GW872411]", "values": [{"measurement": "Kd", "setting": "TGFBR1", "result": 0.27, "unit": "µM"}]}
{"smiles": "COc1cc(Nc2nccc(N3CCC(NC(=O)C4COc5ccccc5O4)C3)n2)cc(OC)c1OC", "note": "(centres unmarked) [GSK1379761]", "values": [{"measurement": "Kd", "setting": "[1]", "result": 1.5, "unit": "µM"}]}
{"smiles": "Cc1ccccc1COc1cc(-n2cnc3cc(Cl)ccc32)sc1C(N)=O", "note": "[GW813349]", "values": [{"measurement": "Kd", "setting": "VPS34", "result": "> 10", "unit": "µM"}]}
{"smiles": "Cc1nnc(-c2ccc3ncn(-c4ccc(S(C)=O)cc4)c3c2)o1", "note": "(centres unmarked)", "values": [{"measurement": "Kd", "setting": "TAOK1", "result": "> 10", "unit": "µM"}, {"measurement": "Kd", "setting": "TAOK3", "result": "> 10", "unit": "µM"}]}
{"smiles": "Nc1nc(-c2ccccc2F)c(-c2ccnc3ccccc23)s1", "note": "[GW560459]", "values": [{"measurement": "Kd", "setting": "TNNI3K", "result": "> 10", "unit": "µM"}]}
